According to PubChem BioAssay AID488890 (Southern Research Specialized Biocontainment Screening …, 2010):
Hit rate of the full screen: of about 320,000 compounds, about 1,300 (0.41%) were called active. Not shown: some 3% with an inconclusive outcome. The rule behind the calls is not given here. A selection follows. Measured potencies and affinities stand elsewhere.

Experiment: growth inhibition of non-replicating M. tuberculosis (AID 488890);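 note: plate controls were DMSO cells for no effect and high antibiotic wells for full effect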
Settings: Mycobacterium tuberculosis non-replicating, at 25 µM, stronger effect = higher value

| Structure (SMILES) | inhibition [%] |
| --- | --- |
| CCN(CC)S(=O)(=O)c1ccc(NC(=O)c2cccs2)cc1 | -5.05 |
| O=C(COc1ccccc1C(=O)Nc1ccccc1)c1ccc(F)cc1 | 2.88 |
| Cc1sc(NC(=O)C2CSC3(C)CCC(=O)N23)nc1-c1ccc(F)cc1 (centres undefined) | 23.3 |
| CNC(=O)C1CCC(=O)N1Cc1ccccc1Cl (centres undefined) | -5.58 |
| Cc1[nH]c2ccccc2c1CC#N | -7.72 |
| COC(=O)CNC(=O)COC(=O)/C=C/c1cccs1 | -8.45 |
| COc1ccc(/C=C2\N=C(C(C)(C)C)OC2=O)c(OC)c1 | 64.4 |
| CN(C)c1ccc(C=C2C(=O)OC(C)(C(C)(C)C)OC2=O)cc1 (centres undefined) | -8.32 |
| CCN(C[C@H]1N[C@@](C)(C(=O)OC)[C@H]2C(=O)N(C)C(=O)[C@@H]12)C(=O)C1CCCCC1 | 1.05 |
| CS(=O)(=O)Nc1ccccc1C(=O)NC1CC2CCC1C2 (centres undefined) | -26.9 |
| COc1ccc(NC(=O)Cn2c(=O)n(CC3CCCO3)c(=O)c3cc(OC)c(OC)cc32)cc1OC (centres undefined) | 3.8 |
| COC(=O)c1ccccc1OCCOCCOc1cccc2cccnc12 | -0.9 |
| O=C(c1ccc(Cl)cc1)N1CCCCC(Sc2nnc(-c3ccc4c(c3)OCO4)o2)C1=O (centres undefined) | 17.2 |
| O=C1OCCC1Sc1nnc(-c2ccc3c(c2)OCO3)o1 (centres undefined) | 0.17 |
| Cc1ccc(S(=O)(=O)N(C)C)cc1-n1c(SCC(=O)Nc2ccc(F)cc2)nc2ccccc2c1=O | 26.8 |
| CC(=O)/C=C\c1ccccc1OC(=O)c1cc2ccccc2oc1=O | 18 |
| COC(=O)c1ccccc1OC(=O)c1cc2ccccc2oc1=O | 17.4 |
| Cc1ccc(NC(=O)C2(S(=O)(=O)c3ccc(C)cc3)CC2)cc1 | 7.01 |
| CCCCOc1ccc(C(=O)NCC(=O)NNC(=O)c2ccco2)cc1 | 9.92 |
| CCCOc1ccc(C(=O)Nc2ccc(NC(=O)c3cccs3)cc2)cc1 | -8.66 |
| COc1ccc(C(=O)NC(=S)NNC(=O)c2ccco2)cc1 | 78.5 |
| CCCC(=O)Nc1ccc(C(=O)NNC(=S)NC(=O)c2cccs2)cc1 | -6.93 |

| Structure (SMILES) | inhibition [%] |
| --- | --- |
| c1cnc2c(OCc3cn4cccnc4n3)cccc2c1 | 24.9 |
| CCC(C(=O)NCc1ccco1)N(C(=O)CNS(=O)(=O)c1ccccc1)C1CCCCC1 (centres undefined) | 18.4 |
| COc1ccc(-n2c(SCC(=O)O)nnc2-c2ccc(NC(=O)c3ccccc3)cc2)cc1 | 9.48 |
| CCCc1nnc(-c2cc(OC)c(OC)c(OC)c2)o1 | 7.1 |
| CCOc1ccc(-c2nnc(-c3ccc(OC)cc3)o2)cc1 | 53.7 |
| COc1ccc(-c2nnc(SCC#N)o2)cc1 | 65.7 |
| COc1ccc(-c2ccc(-c3nnc(Cc4ccc(OC)c(OC)c4)o3)cc2)cc1 | 15.8 |
| COc1ccc(-c2nnc(SCc3cc(C)cc(C)c3)o2)cc1 | 42.9 |
| CC(=O)CSc1nnc(Cc2ccc([N+](=O)[O-])cc2)o1 | 70.9 |
| Cc1nnc(SCc2ccc([N+](=O)[O-])cc2)o1 | 16.4 |
| COc1ccc(NCc2nnc(-c3ccccc3)o2)cc1 | 69.4 |
| Cn1c(=O)c(=O)n(C)c2cc(S(=O)(=O)N3CCOCC3)ccc21 | -6.34 |
| COC(=O)c1cc(S(=O)(=O)NCc2ccccc2Cl)c[nH]1 | -3.81 |
| Cc1ccc2c(c1)N(S(=O)(=O)c1ccc(CN3C(=O)c4cccnc4C3=O)cc1)CCO2 | 15.3 |
| Cn1c(SCc2cccnc2)nc2cccnc21 | -20.7 |
| CC/C(=N\N=C1\SC(C)C(=O)N1Cc1ccco1)c1ccccc1 (centres undefined) | 32 |
| COc1ccccc1CNC(=O)c1cnn2c(C(F)F)cc(C)nc12 | 24.9 |
| COc1ccccc1N1CCN(S(=O)(=O)CCNC(=O)C2CC2)CC1 | -6.08 |
| COc1ccc(-c2cc(C(F)F)n3ncc(C(=O)Nc4cnn(Cc5ccccc5)c4)c3n2)cc1 | -6.39 |
| Clc1ccccc1OCc1nnc(-c2ccccc2Br)o1 | 29.1 |
| Fc1ccc(-c2nnc(Cc3nnc(-c4ccc(F)cc4)o3)o2)cc1 | -8.26 |
| Cc1cccc(NCc2ccccc2O)c1C | 12.1 |

| Structure (SMILES) | inhibition [%] |
| --- | --- |
| O=[N+]([O-])c1ccc(Cc2nnc(-c3ccc(F)cc3)o2)cc1 | 72.1 |
| c1ccc(OCc2nnc(-c3ccccc3)o2)cc1 | 62.3 |
| c1ccc(CN2CCN(Cc3nnc(-c4ccccc4)o3)CC2)cc1 | 30.8 |
| O=[N+]([O-])c1ccc(Cc2nnc(-c3ccccc3Cl)o2)cc1 | 34.9 |
| COc1ccc(OC)c(NCc2nnc(-c3ccccc3)o2)c1 | 77 |
| O=C(Nc1nn(Cc2ccc(Cl)cc2)cc1Br)c1ccc(COc2ccccc2Cl)o1 | 44.8 |
| CCc1cc(CC)c(/C=N/NC(N)=O)c(CC)c1 | 6.49 |
| COc1ccc(-n2cnc3sc4c(c3c2=O)CCCC4)cc1 | 26 |
| CC(C)c1nnc(NC(=O)CN2C(=O)c3ccccc3C2=O)s1 | -1.11 |
| Cc1ccc(-n2ncc(C(=O)N3CCN(C(=O)c4ccco4)CC3)c2C2CCN(C(=O)OC(C)(C)C)CC2)cc1C | -1.31 |
| O=C(C1CCC1)N1CCc2cc(S(=O)(=O)NCCCN3CCCCC3)ccc21 | -2.13 |
| CCOC(=O)c1c(NC(=O)Nc2ccc(F)cc2)sc2c1CCN(C)C2 | 0.96 |
| C=CCn1c(O)c(C(CC)=NCCc2c[nH]c3ccccc23)c(=O)[nH]c1=O | 18.7 |
| O=[N+]([O-])c1cccc(-c2nnc(C3CC3)o2)c1 | 8.89 |
| Clc1ccc(-c2nnc(C3CC3)o2)cc1 | 63 |
| COc1cc(NC(=O)c2ccc(Cl)cc2)c(Cl)cc1NC(=O)c1cccnc1 | -8.85 |
| COc1cccc(O)c1CN1CCC(C(=O)Nc2ccc(Oc3cccnc3)cc2)CC1 | 19.3 |
| Cc1ccccc1CN1CCC(C(=O)Nc2ccc(Oc3cccnc3)cc2)CC1 | 30.1 |
| CC1Cc2ccccc2N1C(=O)CO/N=C/c1ccccc1OC(F)F (centres undefined) | -12.1 |
| C=CCn1c(O)c(N=NC(=O)C(O)c2ccccc2)c2ccccc21 (centres undefined) | 15.4 |
| CC(OC(=O)c1snc(C(=O)NC2CCCCC2)c1N)C(=O)NC(C)(C)C (centres undefined) | 48.2 |
| CC(C)(C)NC(=O)CN(C(=O)c1snc(C(=O)NC2CCCCC2)c1N)c1ccc(F)cc1 | -3.77 |

| Structure (SMILES) | inhibition [%] |
| --- | --- |
| CCOC(=O)c1snc(C(=O)NC2CCCCC2)c1N | 64.4 |
| CC(OC(=O)c1snc(C(=O)NC2CCCCC2)c1N)C(=O)NC1CCCCC1 (centres undefined) | -11.8 |
| C/C(=N\NC(=O)C(C)Nc1cccc(Cl)c1)c1ccc([N+](=O)[O-])cc1 (centres undefined) | 6.72 |
| Cc1ccc2oc(=O)c3cnn(CC(=O)NCCC(C)C)c3c2c1 | -1 |
| COCCN1C(=O)N[C@@H](c2ccccc2)[C@@H](C(=O)OC)[C@H]1C | -23.2 |
| CC(C)NC(=O)C(c1ccc(F)cc1)N(C(=O)CCC(=O)Nc1ccccn1)C1CCCCC1 (centres undefined) | -1.84 |
| O=C1Nc2ccccc2C1Cc1ccccc1 (centres undefined) | 24.6 |
| FC(F)(F)c1cc(CO[C@@H]2CCCN[C@@H]2c2ccccc2)cc(C(F)(F)F)c1 | 63.4 |
| CCOc1ccc(Br)cc1/C=N/NC(=O)c1ccncc1 | 73.7 |
| CS(=O)(=O)c1ccc(Cl)c(NC(=O)COC(=O)Cc2c[nH]c3ccccc23)c1 | -10 |
| Cc1cccc(NC(=O)COC(=O)Cc2c[nH]c3ccccc23)c1C | 6.74 |
| Cc1ccc(NC(=O)COC(=O)Cc2c[nH]c3ccccc23)cc1C | 35.7 |
| O=C(COC(=O)Cc1c[nH]c2ccccc12)Nc1cccc2ccccc12 | 2.45 |
| CS(=O)(=O)c1ccc(Cl)c(NC(=O)COC(=O)CCc2c[nH]c3ccccc23)c1 | 74.8 |
| COc1ccc(NC(=O)COC(=O)CCCc2c[nH]c3ccccc23)cc1OC | 16.1 |
| COc1ccc(CNC(=O)CCc2c[nH]c3ccccc23)cc1 | -7.3 |
| COc1ccc(C(=O)NCCc2c[nH]c3ccccc23)cc1 | 25.8 |
| CCc1ccccc1N(C(=O)c1snc(C(N)=O)c1N)C(C(=O)NCC1CCCO1)c1ccc(C)o1 (centres undefined) | 37.2 |
| C[C@H]1COC(=O)[C@H](Cc2ccc(F)cc2)C/C=C\C[C@H](CC(=O)NCCO)C(=O)N1 | 6.21 |
| CCCCN(C(=O)C1CCC1)c1c(N)n(CCC)c(=O)[nH]c1=O | -13.3 |
| COc1cc(OC)c(C2=NOC(C(=O)NCc3cccnc3)C2)cc1Cl (centres undefined) | 2.26 |
| COc1ccc(NC(=O)c2coc3ccccc23)cc1OC | 48.1 |

| Structure (SMILES) | inhibition [%] |
| --- | --- |
| C[C@H](OC(=O)N1CCN(C(c2ccccc2)c2ccccc2)CC1)[C@@H]1O[C@@]2(C)CCC[C@H]1O2 | 3.49 |
| COCCN1C(=O)c2ccccc2C(C(=O)N2CCN(c3ccccc3)CC2)C1c1ccc(F)cc1 (centres undefined) | 30 |
| Cc1ccc(NC(=O)CCc2c[nH]c3ccccc23)nc1 | 65.6 |
| NS(=O)(=O)c1cccc(NC(=O)COC(=O)CCCc2c[nH]c3ccccc23)c1 | 7.86 |
| Cc1ccnc(NC(=O)CCCc2c[nH]c3ccccc23)c1 | 11.4 |
| COc1cccc(NC(=O)COC(=O)CCCc2c[nH]c3ccccc23)c1 | 58.5 |
| CC(=O)Nc1ccc(NC(=O)COC(=O)CCCc2c[nH]c3ccccc23)cc1 | 13.7 |
| O=C(COC(=O)c1c[nH]c2ccccc12)Nc1ccc([N+](=O)[O-])cc1 | -4.96 |
| COc1ccc2cc(C3CC(c4cccs4)=NN3C(C)=O)c(Cl)nc2c1 (centres undefined) | -4.81 |
| CCCc1nc2c(=O)[nH]c3ccccc3c2o1 | -9.47 |
| CCCCc1nc2c(=O)[nH]c3ccccc3c2o1 | -16.6 |
| CNCc1ccccc1Sc1cccc(O)c1 | -3.89 |
| CNCc1ccccc1Sc1ccc(O)c(O)c1 | 33.3 |
| COc1ccc(CCNC(=O)COc2ccc(-c3ccc(C#N)cc3)cc2)cc1 | 72.4 |
| CC(=O)Nc1ccc(NC(=O)COc2ccc(-c3ccc(C#N)cc3)cc2)cc1 | -7.55 |
| O=C(O)COc1ccc2oc3ccccc3c2c1 | 3.49 |
| CC(=O)NCCOc1ccc2oc3ccccc3c2c1 | 5.68 |
| CC(C)N(Cc1ccccc1)C(=O)CC(=O)N(Cc1ccccc1)C(C)C | 6.28 |
| CCc1ccc(-c2cc(C)no2)cc1S(=O)(=O)Nc1cc(C)ccn1 | -1.42 |
| CCOC(=O)N1CCN(C(=O)CN(C)S(=O)(=O)c2ccc(Cl)cc2)CC1 | -17.1 |
| CSCCC(NC(=O)c1ccco1)C(=O)NC1CCCCCC1 (centres undefined) | -8.42 |
